# Test results published in PubChem BioAssay AID1700 (The Scripps Research Institute Molecular Screening Center, 2009).
# The campaign covered roughly 290,000 compounds. About 670 (0.23%) were called active.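 How the source made its calls: active means inhibition above a per-plate limit of that plate's mean compound inhibition plus 3 SD (cut at about 60% in these data); inactive means the rest.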 The full list was thinned out, with actives kept by preference.
# Experiment: KLF5 expression inhibitors, primary screen, DLD-1 cells, luminescence (AID 1700);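 further: 0% = DMSO wells and 100% = LY294002 at 200 µM; higher means less KLF5 promoter-driven luciferase light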
# Settings: DLD-1 KLF5 promoter-luciferase reporter, at 5 µM, active compounds read high
row,Structure (SMILES),inhibition
1,Cn1cc(S(=O)(=O)Nc2ccc(Cl)cc2Cl)c(=O)n(C)c1=O,-22.9% (inactive)
2,Cc1ccc2c(c1)N(S(=O)(=O)c1cc(-c3cc(C)no3)ccc1C)CCO2,-37.9% (inactive)
3,COC(=O)c1ccc(COc2ccc(/C=C/C(=O)c3ccc(OC)c(CSCC(=O)O)c3)cc2OC)cc1,26.8% (inactive)
4,O=C(c1ccc(F)cc1)N1CCCC(C(=O)N2CCCCC2)C1 (stereo unspecified),-2.28% (inactive)
5,O=c1c2ccccc2nc2n1C1(CCCCC1)Cc1ccccc1-2,-22.6% (inactive)
6,Cc1cc(N/N=C\c2ccc(Br)cc2)nc(-n2nc(C)cc2C)n1,3.64% (inactive)
7,CCNC(=O)CCc1nc(-c2ccc(C)cc2)no1,-43.2% (inactive)
8,CCOC(=O)c1cnc(-n2nc(C)cc2C)nc1Nc1cccc(C(C)=O)c1,-11.5% (inactive)
9,CCN(CC)S(=O)(=O)c1ccc(N2CC(C(=O)NCc3cccnc3)CC2=O)cc1 (stereo unspecified),-14.9% (inactive)
10,CN(NC(=O)c1ccccc1F)c1nc(C(F)(F)F)nc2ccccc12,68.7% (active)
11,CCCCCCCCn1c2c(c(=N)c3c1CCC3)CCCC2,72.8% (active)
12,Cn1c(=O)c2c(nc(NCCNC(=O)c3ccco3)n2Cc2ccccc2F)n(C)c1=O,-15% (inactive)
13,COc1ccc(/C=N/NC(=O)c2ccccc2)cc1OS(=O)(=O)c1ccccc1,-22.4% (inactive)
14,Oc1c(Cl)cc(Cl)c(Cl)c1Cc1c(O)c(Cl)cc(Cl)c1Cl,81% (active)
15,Cc1ccc2[nH]c(=O)c(CN(CCCN(C)C)C(=O)Nc3cccc(Cl)c3)cc2c1,109% (active)
16,CCC(=O)N(CCc1ccccc1)Cc1cc2cc(C)ccc2[nH]c1=O,-35.9% (inactive)
17,N#Cc1ccc(C(=O)Nc2nc(-c3cccs3)c(C(=O)C(F)(F)F)s2)cc1,16.3% (inactive)
18,Cc1ccc(C)c(N2CCN(C(=O)CCCn3c(=O)c4cccn4c4cccnc43)CC2)c1,5.08% (inactive)
19,COc1ccccc1N1CCN(C(=O)c2cc(=O)c3cc(C)cc(C)c3o2)CC1,88.2% (active)
20,Cc1ccc(C(=O)NCCc2nnc(SCC(=O)Nc3cccc(C(=O)O)c3)n2C)cc1,-36.2% (inactive)
21,O=C(CN1CCC(O)(c2cccc(C(F)(F)F)c2)CC1)NCCc1ccccc1,-13% (inactive)
22,COc1cc(NC(=O)C2=C(C)OCCS2)c(Cl)cc1C(=O)NCCN1CCN(C)CC1,-25.5% (inactive)
23,Cn1cc(CCC(=O)NC2CC2)c2ccccc21,-37% (inactive)
24,COc1cc(/C=C(\C#N)c2nc3ccccc3[nH]2)ccc1O,-74.6% (inactive)

row,Structure (SMILES),inhibition
1,COc1ccc(OC)c(CCNC(=O)c2nn(C)c3c2CS(=O)(=O)c2ccccc2-3)c1,-12.5% (inactive)
2,O=C(NCc1ccccc1)C(c1ccccc1)N(C(=O)c1csnn1)c1ccc(F)cc1 (stereo unspecified),-8.26% (inactive)
3,CCC(=O)NC(Nc1nc2ccc(C)cc2s1)(C(=O)OC)C(F)(F)F (stereo unspecified),21.2% (inactive)
4,COCC(=O)N=Nc1c(O)[nH]c2ccccc12,6.53% (inactive)
5,CCCCNC(=O)c1cn(CC)c2cc(N3CCN(C(=O)c4ccco4)CC3)c(F)cc2c1=O,-2.76% (inactive)
6,Cc1ccc(S(=O)(=O)N(C)CC(=O)NCCc2c[nH]c3ccccc23)cc1,-25.4% (inactive)
7,CCc1ccc(OCC2c3cc(OC)c(OC)cc3CCN2C(C)=O)cc1 (stereo unspecified),-8.46% (inactive)
8,O=c1cc(-c2ccccc2)[nH]c2cc(F)ccc12,73.5% (active)
9,Cc1ccc(C2CC(=O)NC(SCC(=O)OCc3ccccc3)=C2C#N)o1 (stereo unspecified),6.45% (inactive)
10,CCOC(=O)CSC1=C(C#N)C(c2sccc2C)CC(=O)N1 (stereo unspecified),63.2% (active)
11,CCOc1ccc(C2C3=C(CCCC3=O)N(CC(=O)O)C3=C2C(=O)CCC3)cc1,0.17% (inactive)
12,O=C(COc1ccc(Cl)cc1)NCCS(=O)(=O)N1CCN(c2ccc(F)cc2)CC1,-3.45% (inactive)
13,Cc1ccc(OC(=O)c2cncc(Br)c2)c(C)c1,-28.5% (inactive)
14,CCc1ccc(/C=N/NC(=O)c2nnn(-c3nonc3N)c2CN2CCc3ccccc32)cc1,9.12% (inactive)
15,O=C(CCNC(=O)C1CCN(S(=O)(=O)c2ccccc2)CC1)NC1CC1,-34.7% (inactive)
16,CCN1CCCC1CNC(=O)c1cc2cc(OC)c(OC)cc2[nH]1 (stereo unspecified),-5.17% (inactive)
17,Cc1ccc(-c2cn3cc(C)ccc3n2)cc1,81% (active)
18,CN(c1cccc(NC(=O)c2ccc(CN3CCc4ccccc4C3)cc2)c1)S(C)(=O)=O,-29.8% (inactive)
19,CCOc1ccccc1NC(=O)Cn1nnc(C(=O)NCc2cccs2)c1N,72.7% (active)
20,CCn1c(SCC(=O)Nc2nccs2)nnc1-c1ccncc1,102% (active)
21,COc1ccc(S(=O)(=O)Nc2ccc3c(c2)OCO3)cc1Cl,-5.73% (inactive)
22,Cc1ccc(-c2cc(=O)c3ccc(Cl)cc3[nH]2)cc1,-4.81% (inactive)
23,CCOc1cc(/C=C2\C(=N)N3N=C(C)SC3=NC2=O)ccc1OCCOc1ccccc1,-24.1% (inactive)
24,Cc1ccc(O)c(CNc2nc3ccccc3[nH]2)c1,-87.9% (inactive)

row,Structure (SMILES),inhibition
1,CCc1ccccc1S(=O)(=O)Cc1ccc(C(=O)NCCc2ccccc2)o1,-41.4% (inactive)
2,O=C(NCc1cc(F)cc(C(F)(F)F)c1)C1CCC(=O)N(C2CCCC2)C1 (stereo unspecified),11.8% (inactive)
3,COc1ccc(Nc2cc(C)nc(-n3nc(C)cc3C)n2)cc1,75.5% (active)
4,Cc1cccc(NC(=O)C2CCN(C(=O)NC3CCCCC3)CC2)c1,-12.5% (inactive)
5,COc1ccc(-c2cc(=O)oc3cc(OCC(=O)N(C)C4CCS(=O)(=O)C4)ccc23)cc1 (stereo unspecified),-4.99% (inactive)
6,COc1ccc(NC(=O)C(C)N2c3cccc4cccc(c34)S2(=O)=O)c(OC)c1 (stereo unspecified),-5.03% (inactive)
7,O=C(N[C@@H](Cc1ccccc1)C(=O)OCc1ccccc1)c1nc[nH]c1C(=O)N[C@@H](Cc1ccccc1)C(=O)OCc1ccccc1,-14.8% (inactive)
8,CCN1C(=NCCc2cccnc2)N[C@@H](c2ccccc2)C(C(=O)OC)=C1C,-22% (inactive)
9,Cc1ccc(-c2cc(=O)c3ccc(F)cc3[nH]2)cc1,9.96% (inactive)
10,COc1ccc(CNc2nccs2)cc1,-8.32% (inactive)
11,CCOC(=O)N1CCN(S(=O)(=O)c2ccc(-n3cnnn3)cc2)CC1,-18.3% (inactive)
12,COc1cccc(/C=N/Nc2ncc(C(F)(F)F)cc2Cl)c1O,101% (active)
13,O=C(O)CC/C(=C\c1cc2c(cc1Br)OCO2)c1nc2ccccc2s1,-12.1% (inactive)
14,CCn1c(SCC(=O)NC2CC2)nnc1-c1ccncc1,-7.99% (inactive)
15,COc1ccccc1/C=N\Nc1cc(C)nc(-n2nc(C)cc2C)n1,-41.2% (inactive)
16,CS(=O)(=O)c1ccc2nnn(OCC(=O)Nc3cccc(C#N)c3)c2c1,-3.59% (inactive)
17,COc1cccc(/C=N/NC(=O)c2[nH]nc3c2CCc2ccccc2-3)c1O,5.06% (inactive)
18,CCCc1ccc(OCC(O)CN2CCN(CCO)CC2)cc1 (stereo unspecified),7.32% (inactive)
19,COc1cc2c(cc1OC)CN(C(=O)c1ccc(S(=O)(=O)N3CCCCCC3)cc1)CC2,-28.3% (inactive)
20,CN1CCN(C(=O)CCc2nc(-c3ccc(Cl)cc3)no2)CC1,-29.1% (inactive)
21,CC(C)CCn1c(=O)c2c(nc3n2CCCN3Cc2ccccc2)n(C)c1=O,-4.63% (inactive)
22,CCOC(=O)C1CCN(C(=O)Cn2nc(C)c3c(C)n(-c4ccccc4)nc3c2=O)CC1,-39.7% (inactive)
23,COc1ccc(Nc2cc(Cl)ccc2C(=O)O)cn1,-11.6% (inactive)
24,COc1cccc(/C=N/Nc2cc(C)nc(-c3ccccc3O)n2)c1O,-137% (inactive)

row,Structure (SMILES),inhibition
1,Cc1ccc(OCCCC(=O)Nc2ccc(S(=O)(=O)Nc3cc(C)nc(C)n3)cc2)cc1,0.85% (inactive)
2,COc1ccc(NC(=O)CCNC(=O)Cn2cnc3sc4c(c3c2=O)CCCC4)cc1OC,-21.6% (inactive)
3,Cn1nccc1C(=O)NC1CCCc2c1cnn2-c1ccccc1F (stereo unspecified),-17% (inactive)
4,CC[C@H]1CN2CCc3cc(OC)c(OC)cc3[C@@H]2C[C@@H]1C[C@H]1NCCc2cc(OC)c(OC)cc21,106% (active)
5,COc1ccccc1CNS(=O)(=O)c1ccc2c(c1)NC(=O)CS2,-51% (inactive)
6,O=C(Nc1nonc1-c1ccc(Cl)cc1)c1ccco1,-1.44% (inactive)
7,O=C(Nc1cccc(Cl)c1)c1cc(S(=O)(=O)N2CCCCC2)c[nH]1,-39.1% (inactive)
8,Cc1ccc2nc(-c3ccc(Br)cc3)cn2c1,48.8% (inactive)
9,CCOC(=O)c1sc(NC(=O)c2ccncc2)nc1C,-25.1% (inactive)
10,CCOc1ccccc1CN1CCN(C2CCC2)CC1CCO (stereo unspecified),12% (inactive)
11,COc1ccc(Cc2nnc(N/N=C/c3ccccc3O)[nH]c2=O)cc1OC,102% (active)
12,CN(c1ccccc1)S(=O)(=O)c1ccc2[nH]c(=O)[nH]c2c1,-38.8% (inactive)
13,Cc1ccc(CNC(=O)C2CCN(S(=O)(=O)c3ccc4nc5c(c(C(=O)O)c4c3)CC(C)CC5)CC2)cc1 (stereo unspecified),-5.44% (inactive)
14,CC/C(=N\NC(=O)c1c(C)nc2ccccn12)c1ccc(Cl)cc1,-19.6% (inactive)
15,Cc1cccc(CN2CCC(n3nccc3NC(=O)c3ccccc3C)CC2)n1,-34.2% (inactive)
16,NS(=O)(=O)c1ccc(CCNS(=O)(=O)c2cccc3cccnc23)cc1,-50.1% (inactive)
17,O=C(N/N=C/c1sc(N2CCCCC2)nc1-c1cccs1)c1cccnc1,-30.2% (inactive)
18,Cc1ccc(CNS(=O)(=O)c2ccc3c(c2)N(C)CCO3)cc1,-12.4% (inactive)
19,CCOC(=O)CSC1=C(C#N)C(c2ccco2)C(C(=O)OCc2ccccc2)=C(C)N1 (stereo unspecified),-11.8% (inactive)
20,CCOCCCNc1c(CC)c(C)c(C#N)c2nc3ccccc3n12,-21.6% (inactive)
21,CCOc1ccc(S(=O)(=O)Nc2ccc(OC)nc2)cc1,-32.8% (inactive)
22,c1ccc(-n2nc3ccccc3n2)cc1,-2.18% (inactive)
23,Nc1ccc(-c2nnc(-c3ccccc3)o2)cc1,-131% (inactive)
24,COC(=O)CNC(=O)c1ccccc1F,-16.9% (inactive)
